Test in all cases: log2 fold change, soluble protein after heating vs DMSO (PISA); higher = thermal stabilisation; K562 lysate, 10 uM; active = over 0.2 and 3.5 SD of the protein, either way, in both replicates (recomputed)
Compound in experiment [1]: NCC(=O)Nc1ccc(-n2nc(C(F)(F)F)cc2-c2ccc3c(ccc4ccccc43)c2)cc1
Summed up: (§1)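 Values give the log-two fold change in thermal stability against solvent controls, from duplicates. Crude K562 extract at 1 mg/mL protein, made by dounce homogenisation in PBS pH 7.4 with 1 mM MgCl2, was treated with 10 μM compound for 30 min. After 3 min heating across 48°C-58°C, aliquots were pooled, adjusted to 0.5% NP-40 at 4°C and centrifuged at 21,000xg for 90 min. The supernatant was measured by TMTpro 16plex LC-MS/MS with channel sums equalised.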

Compound in another experiment: O=C(CCCCCCC(=O)Nc1ccccc1)NO [vorinostat]
Summed up: as §1

Compound in the next experiment: O=C(O)c1ccc2c(c1)nc(Nc1cccc(Cl)c1)c1ccncc12 [silmitasertib]
The essentials:
as §1

Compound in experiment [2]: O=C1NC(=O)C(c2cnc3ccccn23)=C1c1cn2c3c(cc(F)cc13)CN(C(=O)N1CCCCC1)CC2
Summed up:
as §1

Compound in a further experiment: c1cn2cc(-c3ccc4cn[nH]c4c3)nc(Nc3ccc(N4CCOCC4)cc3)c2n1 [entospletinib]
Summed up:
as §1

Of roughly 8,800 targets only a part is listed; those with a hit were picked by preference. About 0.5% of all pairs of compound and target were hits.

UniProt P48147, sequence (P48147 whole entry, looked up): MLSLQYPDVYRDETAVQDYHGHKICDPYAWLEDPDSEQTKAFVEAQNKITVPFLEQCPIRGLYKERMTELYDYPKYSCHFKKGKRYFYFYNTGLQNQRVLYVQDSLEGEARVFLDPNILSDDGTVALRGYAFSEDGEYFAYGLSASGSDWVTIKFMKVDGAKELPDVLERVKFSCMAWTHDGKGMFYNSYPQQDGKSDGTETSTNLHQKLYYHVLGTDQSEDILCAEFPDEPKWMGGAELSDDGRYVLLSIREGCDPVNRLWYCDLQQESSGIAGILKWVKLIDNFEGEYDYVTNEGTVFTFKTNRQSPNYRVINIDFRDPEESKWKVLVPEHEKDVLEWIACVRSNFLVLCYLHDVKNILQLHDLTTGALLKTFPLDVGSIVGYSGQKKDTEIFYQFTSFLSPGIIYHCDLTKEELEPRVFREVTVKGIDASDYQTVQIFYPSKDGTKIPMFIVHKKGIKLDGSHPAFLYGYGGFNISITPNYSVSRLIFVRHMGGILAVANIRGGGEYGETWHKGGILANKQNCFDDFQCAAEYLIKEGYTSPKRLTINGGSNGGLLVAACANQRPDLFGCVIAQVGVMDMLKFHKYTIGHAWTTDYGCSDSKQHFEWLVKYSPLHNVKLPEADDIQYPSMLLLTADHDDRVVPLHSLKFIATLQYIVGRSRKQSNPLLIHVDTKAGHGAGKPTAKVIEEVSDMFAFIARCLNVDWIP
UniProt P41219, sequence (P41219 whole entry, looked up): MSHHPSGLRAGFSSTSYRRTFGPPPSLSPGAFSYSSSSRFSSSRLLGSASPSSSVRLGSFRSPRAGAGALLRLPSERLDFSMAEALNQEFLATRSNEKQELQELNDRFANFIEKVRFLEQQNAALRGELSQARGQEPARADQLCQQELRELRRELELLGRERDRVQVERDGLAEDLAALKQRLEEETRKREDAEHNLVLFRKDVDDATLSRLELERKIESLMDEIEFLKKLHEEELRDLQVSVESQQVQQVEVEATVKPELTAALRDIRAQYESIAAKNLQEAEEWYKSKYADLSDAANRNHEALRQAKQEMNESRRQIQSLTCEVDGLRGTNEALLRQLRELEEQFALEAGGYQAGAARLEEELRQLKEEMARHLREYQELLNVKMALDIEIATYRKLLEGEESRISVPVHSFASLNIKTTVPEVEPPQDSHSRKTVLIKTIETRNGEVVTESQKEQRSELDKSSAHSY
UniProt Q9Y244, sequence (Q9Y244 whole entry, looked up): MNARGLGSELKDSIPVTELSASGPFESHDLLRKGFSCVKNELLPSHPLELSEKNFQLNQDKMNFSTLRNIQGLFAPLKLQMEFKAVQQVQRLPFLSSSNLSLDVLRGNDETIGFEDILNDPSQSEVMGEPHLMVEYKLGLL
UniProt Q16875, sequence (Q16875 whole entry, looked up): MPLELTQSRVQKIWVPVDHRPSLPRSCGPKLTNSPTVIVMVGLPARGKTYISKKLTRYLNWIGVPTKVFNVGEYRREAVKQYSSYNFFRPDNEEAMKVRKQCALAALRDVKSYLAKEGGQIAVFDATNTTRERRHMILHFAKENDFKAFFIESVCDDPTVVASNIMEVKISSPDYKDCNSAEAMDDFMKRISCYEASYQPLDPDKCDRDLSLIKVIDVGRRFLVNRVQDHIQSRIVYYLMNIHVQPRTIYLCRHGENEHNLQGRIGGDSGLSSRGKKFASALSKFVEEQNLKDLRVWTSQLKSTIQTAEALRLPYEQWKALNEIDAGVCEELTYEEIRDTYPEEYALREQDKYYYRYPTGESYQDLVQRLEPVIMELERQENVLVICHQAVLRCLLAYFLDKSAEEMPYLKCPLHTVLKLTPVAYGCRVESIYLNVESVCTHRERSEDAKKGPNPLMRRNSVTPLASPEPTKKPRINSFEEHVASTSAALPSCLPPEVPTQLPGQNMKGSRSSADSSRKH
UniProt Q96S99, sequence (Q96S99 whole entry, looked up): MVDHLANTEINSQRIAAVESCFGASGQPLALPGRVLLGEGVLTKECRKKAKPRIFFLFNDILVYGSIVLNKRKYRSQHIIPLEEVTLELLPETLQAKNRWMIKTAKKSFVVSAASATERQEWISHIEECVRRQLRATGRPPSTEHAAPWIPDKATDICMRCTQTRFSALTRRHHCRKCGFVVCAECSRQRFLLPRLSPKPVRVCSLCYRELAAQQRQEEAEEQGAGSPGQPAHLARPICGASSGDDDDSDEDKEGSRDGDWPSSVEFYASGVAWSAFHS
UniProt Q01813, sequence (Q01813 whole entry, looked up): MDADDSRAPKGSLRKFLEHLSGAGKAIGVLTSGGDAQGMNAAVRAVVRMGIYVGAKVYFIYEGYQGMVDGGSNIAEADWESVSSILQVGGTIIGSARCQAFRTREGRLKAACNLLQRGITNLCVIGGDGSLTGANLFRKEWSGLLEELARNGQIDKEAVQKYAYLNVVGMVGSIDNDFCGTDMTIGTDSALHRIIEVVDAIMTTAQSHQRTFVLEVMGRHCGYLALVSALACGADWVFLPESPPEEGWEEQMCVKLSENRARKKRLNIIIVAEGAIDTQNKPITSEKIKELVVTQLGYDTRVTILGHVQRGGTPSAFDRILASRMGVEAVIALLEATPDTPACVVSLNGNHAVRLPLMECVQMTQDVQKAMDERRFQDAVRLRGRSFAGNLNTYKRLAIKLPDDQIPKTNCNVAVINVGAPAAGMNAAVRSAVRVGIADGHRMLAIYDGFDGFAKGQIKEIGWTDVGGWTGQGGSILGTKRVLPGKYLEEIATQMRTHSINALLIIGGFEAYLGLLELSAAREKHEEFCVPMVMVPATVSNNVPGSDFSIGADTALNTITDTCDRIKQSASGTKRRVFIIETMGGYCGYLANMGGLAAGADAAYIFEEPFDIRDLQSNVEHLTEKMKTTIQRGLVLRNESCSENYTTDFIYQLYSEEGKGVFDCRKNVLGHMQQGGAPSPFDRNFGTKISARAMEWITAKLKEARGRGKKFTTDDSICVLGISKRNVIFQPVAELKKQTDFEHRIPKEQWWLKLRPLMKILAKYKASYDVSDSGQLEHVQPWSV
UniProt Q96LW4, sequence (Q96LW4 whole entry, looked up): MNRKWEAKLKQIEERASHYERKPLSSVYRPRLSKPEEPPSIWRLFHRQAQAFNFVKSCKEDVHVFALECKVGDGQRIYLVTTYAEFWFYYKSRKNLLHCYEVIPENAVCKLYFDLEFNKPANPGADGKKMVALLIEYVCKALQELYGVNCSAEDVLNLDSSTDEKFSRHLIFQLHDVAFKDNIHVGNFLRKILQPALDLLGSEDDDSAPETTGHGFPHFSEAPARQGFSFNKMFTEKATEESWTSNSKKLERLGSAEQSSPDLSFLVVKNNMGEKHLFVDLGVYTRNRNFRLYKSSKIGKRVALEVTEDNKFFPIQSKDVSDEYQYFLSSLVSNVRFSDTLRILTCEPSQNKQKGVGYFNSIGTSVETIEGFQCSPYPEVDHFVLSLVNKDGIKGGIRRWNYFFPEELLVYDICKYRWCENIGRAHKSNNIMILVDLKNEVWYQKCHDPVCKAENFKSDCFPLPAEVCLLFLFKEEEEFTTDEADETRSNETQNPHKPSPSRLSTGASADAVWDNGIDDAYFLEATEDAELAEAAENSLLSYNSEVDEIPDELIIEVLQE
UniProt Q15269, sequence (Q15269 whole entry, looked up): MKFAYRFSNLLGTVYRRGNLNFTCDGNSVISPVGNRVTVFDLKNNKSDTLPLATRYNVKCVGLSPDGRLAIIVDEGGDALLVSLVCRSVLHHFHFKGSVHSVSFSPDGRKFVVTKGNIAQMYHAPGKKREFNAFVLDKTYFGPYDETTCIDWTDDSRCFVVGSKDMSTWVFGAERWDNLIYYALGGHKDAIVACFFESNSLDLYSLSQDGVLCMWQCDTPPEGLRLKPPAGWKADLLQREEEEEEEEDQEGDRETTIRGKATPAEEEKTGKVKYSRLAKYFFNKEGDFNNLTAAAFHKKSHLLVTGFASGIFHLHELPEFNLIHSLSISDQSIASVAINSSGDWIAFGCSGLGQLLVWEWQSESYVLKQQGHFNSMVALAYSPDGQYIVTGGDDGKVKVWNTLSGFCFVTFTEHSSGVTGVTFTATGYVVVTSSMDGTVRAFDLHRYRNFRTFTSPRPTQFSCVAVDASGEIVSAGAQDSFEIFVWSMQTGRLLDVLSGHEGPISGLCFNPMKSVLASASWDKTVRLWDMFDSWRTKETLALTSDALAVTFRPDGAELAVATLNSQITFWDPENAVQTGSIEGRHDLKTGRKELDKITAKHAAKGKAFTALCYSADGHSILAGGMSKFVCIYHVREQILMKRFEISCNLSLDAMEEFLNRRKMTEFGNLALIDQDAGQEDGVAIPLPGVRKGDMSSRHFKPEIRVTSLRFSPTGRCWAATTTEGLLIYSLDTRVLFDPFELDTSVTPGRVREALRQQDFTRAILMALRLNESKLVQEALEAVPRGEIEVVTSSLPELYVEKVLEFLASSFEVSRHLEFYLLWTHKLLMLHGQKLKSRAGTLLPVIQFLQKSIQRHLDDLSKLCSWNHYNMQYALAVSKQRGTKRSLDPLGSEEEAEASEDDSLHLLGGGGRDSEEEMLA
UniProt Q9Y570, sequence (Q9Y570 whole entry, looked up): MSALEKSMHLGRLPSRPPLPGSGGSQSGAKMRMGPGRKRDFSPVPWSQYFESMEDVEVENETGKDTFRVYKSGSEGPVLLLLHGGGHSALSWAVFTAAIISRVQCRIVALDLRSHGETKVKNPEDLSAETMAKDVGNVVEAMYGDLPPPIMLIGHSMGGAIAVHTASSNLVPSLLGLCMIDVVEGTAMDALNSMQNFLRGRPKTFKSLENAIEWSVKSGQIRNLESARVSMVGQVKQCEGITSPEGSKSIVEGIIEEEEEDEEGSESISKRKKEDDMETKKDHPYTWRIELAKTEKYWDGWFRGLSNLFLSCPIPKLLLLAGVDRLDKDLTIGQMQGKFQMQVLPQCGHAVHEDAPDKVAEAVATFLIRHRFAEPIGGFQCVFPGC
UniProt P07737, sequence (P07737 whole entry, looked up): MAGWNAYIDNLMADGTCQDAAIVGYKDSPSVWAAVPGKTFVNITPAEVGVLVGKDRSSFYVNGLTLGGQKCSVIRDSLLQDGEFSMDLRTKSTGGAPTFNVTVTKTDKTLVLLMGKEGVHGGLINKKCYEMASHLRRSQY

As for PGRMC1 (UniProt O00264), the log2 fold change is -0.018 (inactive) in experiment [1]; 0.113 (inactive) with vorinostat; 0.017 (inactive) with silmitasertib; 0.014 (inactive) in experiment [2]; -0.02 (inactive) in the experiment with entospletinib.
The matching figures for PFN1 (UniProt P07737): -0.006 (inactive), 0.083 (inactive), -0.004 (inactive), -0.014 (inactive) and 0.006 (inactive).
Consider PRIMPOL (UniProt Q96LW4), for which the log2 fold change in experiment [1] is -0.03 (inactive); with vorinostat, -0.337 (active); with silmitasertib it was 0.034 (inactive); in experiment [2], -0.028 (inactive); in the experiment with entospletinib, 0.029 (inactive).
The matching figures for PRPH isoform 2 (UniProt P41219): 0 (inactive), 0.112 (inactive), 0.001 (inactive), -0.098 (inactive) and -0.052 (inactive).
As for PLEKHF1 (UniProt Q96S99), the log2 fold change in experiment [1] was -0.019 (inactive); with vorinostat, -0.272 (active); in the experiment with silmitasertib, 0.07 (inactive); in experiment [2], -0.014 (inactive); with entospletinib, 0.014 (inactive).
In the case of PFKFB3 isoform 4 (UniProt Q16875), the log2 fold change was 0.025 (inactive) in experiment [1]; -0.34 (active) in the experiment with vorinostat; 0.108 (inactive) with silmitasertib; 0.017 (inactive) in experiment [2]; -0.006 (inactive) with entospletinib.
With PFKP (UniProt Q01813), the log2 fold change in experiment [1] was 0.004 (inactive); with vorinostat, 0.009 (inactive); with silmitasertib, 0.008 (inactive); in experiment [2], 0.03 (inactive); with entospletinib, 0.049 (inactive).
On to PPME1 isoform 4 (UniProt Q9Y570), for which the log2 fold change in experiment [1] was -0.02 (inactive); with vorinostat, -0.03 (inactive); with silmitasertib, 0.013 (inactive); in experiment [2] it was 0.005 (inactive); with entospletinib it was 0.031 (inactive).
PREP (UniProt P48147): the log2 fold change is 0.006 (inactive) in experiment [1]; -0.153 (inactive) in the experiment with vorinostat; 0.008 (inactive) with silmitasertib; -0.01 (inactive) in experiment [2]; 0.014 (inactive) in the experiment with entospletinib.
For the target PI4K2A (UniProt Q9BTU6), the log2 fold change is -0.006 (inactive) in experiment [1]; -0.005 (inactive) with vorinostat; 0.074 (inactive) with silmitasertib; -0.009 (inactive) in experiment [2]; 0.001 (inactive) with entospletinib.
For PWP2 (UniProt Q15269), the log2 fold change in experiment [1] was 0.007 (inactive); in the experiment with vorinostat it was -0.547 (active); in the experiment with silmitasertib it was 0.029 (inactive); in experiment [2], -0.014 (inactive); in the experiment with entospletinib, 0.019 (inactive).
In the case of POMP (UniProt Q9Y244), the log2 fold change in experiment [1] was -0.016 (inactive); with vorinostat it was -0.028 (inactive); in the experiment with silmitasertib, 0.05 (inactive); in experiment [2], 0.014 (inactive); in the experiment with entospletinib, -0.12 (inactive).
Take PPOX (UniProt P50336): the log2 fold change in experiment [1] is 0 (inactive); in the experiment with vorinostat, -0.142 (inactive); with silmitasertib it was 0.11 (inactive); in experiment [2], 0.016 (inactive); in the experiment with entospletinib, 0 (inactive).

For the origin of these results see the supplement of paper PMC10849652.
